The values that follow come from PubChem BioAssay (NCATS).

Several values for one entry are separate records, joined by “and”; a condition that tells them apart may be missing. Identical values can stand only once. Results filed as inconclusive are left out. Values without a mark were called inactive. Activity calls are given as the source filed them. Calls come from the whole dose curve; as a rule, active = well fitted curve in the direction sought with a large enough effect; inconclusive = small, poorly fitted or top-dose-only effect, or another doubt; inactive = no such curve, though single readings can be large; an effect the other way counts as inactive or inconclusive.

The target of assay [1] is Cellular tumor antigen p53 (Homo sapiens) (UniProt P04637). Kind of assay: Primary qHTS for small molecule compounds that upregulate eGFP-tagged delta133p53alpha (in N-terminal) cells. (AID 2060322).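 For activation: 0% = DMSO vehicle and 100% = reference activator.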 Note: nearly all actives have a fitted effect of over 75% in size. The note with it: NCI-H358 eGFP-delta133p53alpha fluorescence, 24 h; activation: active compounds read high. An outline of the steps:
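NCI-H358 cells pre-induced 24 h with 10 ng/ml doxycycline to express N-terminal eGFP-delta133p53alpha, then dosed 24 h at 37C without doxycycline; fixed, Hoechst-stained, GFP intensity by laser scanning cytometry, normalized to DMSO (0%) and 57.5 uM 5-azacytidine (100%).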

Assay [2] deals with Aldehyde dehydrogenase, mitochondrial (Homo sapiens) (UniProt P05091). The assay can be described thus: qHTS for Inhibitors of the Aldehyde Dehydrogenase Family (ALDH2) Primary screen (AID 2061308). Note: nearly all actives have a fitted effect of over 55% in size. The conditions noted are these: ALDH2 enzyme inhibition qHTS, 1536-well; series mostly up to 56 µM. (In qHTS, concentration-response curves come from the screen itself.)
Assay [3] concerns the target Retinaldehyde dehydrogenase 3 (Homo sapiens) (UniProt P47895). Kind of assay: qHTS for Inhibitors of the Aldehyde Dehydrogenase Family (ALDH1A3) Confirmatory screens (AID 2061311). Note: nearly all actives have a fitted effect of over 60% in size. The note with it: ALDH inhibition qHTS; series mostly up to 46 µM.
For assay [4] the target is unchanged. Kind of assay: qHTS for Inhibitors of the Aldehyde Dehydrogenase Family (ALDH1A3) Validation screen (AID 2061312). Note: nearly all actives have a fitted effect of over 45% in size. The note with it: ALDH1A3 enzyme inhibition qHTS validation, fluorescence; series mostly up to 84.7 µM.
For assay [5] the target is unchanged. The assay can be described thus: qHTS for Inhibitors of the Aldehyde Dehydrogenase Family (ALDH1A3) Primary screen (AID 2061315). The note with it: ALDH inhibition qHTS; series mostly up to 56 µM.
For assay [6], the target named is Retinal dehydrogenase 2 (Homo sapiens) (UniProt O94788). Kind of assay: qHTS for Inhibitors of the Aldehyde Dehydrogenase Family (ALDH1A2) Confirmation screens (AID 2061314). Note: nearly all actives have a fitted effect of over 65% in size. The conditions noted are these: ALDH1A2 enzyme inhibition qHTS confirmation; series mostly up to 45.9 µM.
Assay [7] has as its target Aldehyde dehydrogenase 1A1 (Homo sapiens) (UniProt P00352). The assay can be described thus: qHTS for Inhibitors of the Aldehyde Dehydrogenase Family (ALDH1A1) Confirmatory screens (AID 2061316). Note: nearly all actives have a fitted effect of over 65% in size. The conditions noted are these: ALDH inhibition qHTS; series mostly up to 47.3 µM.
Potency is the fitted concentration of half-maximal effect.

Cellular tumor antigen p53 (Homo sapiens), sequence (P04637 whole entry, looked up): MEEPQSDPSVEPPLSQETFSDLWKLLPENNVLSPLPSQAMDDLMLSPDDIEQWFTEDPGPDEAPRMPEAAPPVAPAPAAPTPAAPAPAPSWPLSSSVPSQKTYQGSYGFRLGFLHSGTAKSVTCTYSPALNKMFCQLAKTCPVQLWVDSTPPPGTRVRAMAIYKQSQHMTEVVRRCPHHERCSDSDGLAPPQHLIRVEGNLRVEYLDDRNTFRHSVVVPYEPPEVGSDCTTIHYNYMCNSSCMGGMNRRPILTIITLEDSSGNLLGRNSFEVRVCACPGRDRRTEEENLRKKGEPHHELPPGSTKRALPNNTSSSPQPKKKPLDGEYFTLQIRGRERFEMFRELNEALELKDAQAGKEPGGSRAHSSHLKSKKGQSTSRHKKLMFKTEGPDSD

On to `C[C@@H]1C[C@H]2OC(=O)[C@@]3(C)CCC[C@](C)(C23)[C@@]1(O)CCC1=CC(=O)OC1O` (stereo partly specified), for which the activation in assay [1] is 9.16%. Besides, the Potency result in assay [2] is “inactive”.

In the case of `COc1ncc(Nc2ncc([C@@H](C)N3CCN(S(C)(=O)=O)CC3)cc2-c2nc(C)nc(N)n2)cc1F`, in assay [1], the activation is 21%. Besides, the Potency result in assay [2], in assay [4] and in assay [5] was “inactive” each time. In assay [3], the Potency was 10 µM (active).

Regarding `CC(=O)c1c(C)cc2cccc(O)c2c1O[C@@H]1O[C@H](CO)[C@@H](O)[C@H](O)[C@H]1O`, in assay [1], the activation is -2.29%. Besides, the Potency result in assay [2] and in assay [6] was “inactive” throughout. Further, in assay [3], the Potency is 3.12 µM (active).

In the case of `C/C=C1\[C@H](OC2OC(COC3OC(CO)C(O)C(O)C3O)C(O)C(O)C2O)OC=C(C(=O)OC)[C@H]1CC(=O)OCCc1ccc(O)cc1` (stereo partly specified), in assay [1], the activation is -13%. Besides, the Potency entry in assay [2] is “inactive”.

With `COc1cc2c(cc1O)C1(Cc3ccc4c(c3C1=O)OCO4)N(C)CC2` (stereo unspecified), the activation in assay [1] was -7.63%. Besides, in assay [2], the Potency entry is “inactive”.

With `O=C(NO)c1ccc(CC(=O)N(CCO)c2ccccc2)cc1`, the activation in assay [1] is -8.59% and 7.82%. In addition, the Potency entry in assay [2] was “inactive”.

Regarding `O=[N+]([O-])c1ccc(-[n+]2nc(-c3ccccc3)nn2-c2ccc(I)cc2)cc1`, the activation in assay [1] was -2.39%. Further, the Potency result in assay [2] is “inactive”. Further, the Potency was 11.3 µM (active) in assay [3] and 17.8 µM (active) in assay [4].

Take `CNC(=S)NS(=O)(=O)c1cc(CCNC(=O)c2cc(Cl)ccc2OC)ccc1OC`: in assay [1], the activation was -6.68%. Moreover, the Potency result in assay [2], in assay [3], in assay [4], in assay [6] and in assay [5] was “inactive” in each case. Also, in assay [7], the Potency was 11.3 µM (active).

For the compound `CC(C)(Oc1ccc(-c2nc3cc(Cl)ccc3s2)cc1)C(=O)O`, the activation in assay [1] is -19.6%. Also, the Potency entry in assay [2] was “inactive”. Moreover, the Potency in assay [3] is 12.6 µM (active); in assay [4] it was 31.6 µM (active); in assay [5], 11.2 µM (active).

For the compound `C/C(=C\CC/C(C)=C/CC[C@]1(C)CCc2cc(O)cc(C)c2O1)CC/C=C(\C)C(=O)O`, the activation in assay [1] is -5.36%. In addition, the Potency entry in assay [2], in assay [3], in assay [6] and in assay [5] was “inactive” in each case.

Consider `COc1ccc(CC2C(=O)NC(C)C(=O)N(C)C3Cc4ccc(cc4)Oc4cc(ccc4OC4OC(CO)C(O)C(O)C4O)CC(C(=O)NC(C)C(=O)NC(C)C(=O)N2C)N(C)C3=O)cc1` (stereo unspecified), for which the values for the Potency in assay [1] and in assay [3] were 5.09 µM (active) and 4.78 µM (active), respectively. In assay [2], the Potency entry was “inactive”.

Turning to `CC[C@@H]1[C@H]2CCCCN3C(=O)C[C@H]([C@@H]4[C@H]1OC(=O)[C@H]4C)[C@@H]23`, the activation in assay [1] is -0.763%. In addition, the Potency result in assay [2] was “inactive”.

As to `C=C1[C@H]2[C@H](O[C@@H]3O[C@H](COC(=O)/C=C/c4cc(OC)c(O)c(OC)c4)[C@@H](O)[C@H](O)[C@H]3O)OC=C(C(=O)O)[C@H]2C[C@@H]1O`, the activation in assay [1] was -10.7%. For the same compound, the Potency entry in assay [2] is “inactive”.

In the case of `Cc1ccc(C(=O)Nc2noc3ccccc23)cc1`, the activation in assay [1] was -1%. The Potency entry in assay [2], in assay [6] and in assay [7] was “inactive” each time. Further, the Potency was 1.27 µM (active) in assay [3] and 5.01 µM (active) in assay [5].

Regarding `C[C@H](NCc1ccc(OCc2ccccc2F)cc1)C(N)=O`, in assay [1], the activation is 11.5%. Besides, in assay [2], the Potency entry is “inactive”.

On to `CC1=C(C(=O)O[C@@H]2O[C@H](COC3OCC(O)C(O)C3O)[C@@H](O)[C@H](O)[C@H]2O)C(C)(C)CCC1` (stereo partly specified), for which the activation in assay [1] was -13%. Also, the Potency result in assay [2] was “inactive”.

For the compound `OC[C@H]1O[C@@H](Oc2cc(O)cc(-c3cc4ccc(O)cc4o3)c2)[C@H](O)[C@@H](O)[C@@H]1O`, the activation in assay [1] was 13.4%. In addition, the Potency entry in assay [2] is “inactive”. In addition, the Potency in assay [3] is 12.3 µM (active).

On to `O=C(/C=C/c1ccc(O)cc1)O[C@H]1[C@@H]2C=CO[C@@H](O[C@@H]3O[C@H](CO)[C@@H](O)[C@H](O)[C@H]3O)[C@@H]2[C@@]2(CO)O[C@@H]12`, for which the activation in assay [1] was -7.63%. Also, the Potency entry in assay [2] is “inactive”.

As to `CC1(C)CC[C@]2(CO[C@@H]3O[C@H](CO)[C@@H](O)[C@H](O)[C@H]3O)[C@@H](O)C[C@]3(C)C(=CCC4[C@@]5(C)CC[C@H](O[C@@H]6O[C@H](CO[C@@H]7O[C@H](CO[C@@H]8OC[C@@H](O)[C@H](O)[C@H]8O)[C@@H](O)[C@H](O)[C@H]7O)[C@@H](O)[C@H](O)[C@H]6O)C(C)(C)C5CC[C@]43C)[C@@H]2C1` (stereo partly specified), the activation in assay [1] was -2.68%. Also, the Potency entry in assay [2] was “inactive”.

In the case of `COc1ccc(/C=C/C(=O)O[C@@H]2[C@@H](O)[C@@H](O)[C@H](O[C@@H]3C=C(CO)[C@H]4[C@H](O[C@@H]5O[C@H](CO)[C@@H](O)[C@H](O)[C@H]5O)OC=C[C@H]43)O[C@H]2C)cc1O`, in assay [1], the activation is -6.87%. In addition, the Potency result in assay [2] was “inactive”.

On to `COc1cc2ncnc(Nc3ccc(O)cc3)c2cc1OC`, for which the activation in assay [1] was 4.46%. Besides, in assay [2], the Potency result was “inactive”.

With `CCCC/C=C\CCCCCc1cc(=O)c2ccccc2n1C`, in assay [1], the activation is -0.893%. Also, the Potency in assay [2] was 8.91 µM (active); in assay [6], 6.97 µM (active). The Potency result in assay [3] and in assay [5] was “inactive” in each case.
